The values below come from PubChem BioAssay (Tox21).

Assay [1] concerns the target Thyrotropin receptor (Homo sapiens) (UniProt P16473). As to the kind of experiment: qHTS assay to identify small molecule agonists of the thyroid stimulating hormone receptor (TSHR) signaling pathway (AID 1224843; calls by dose curve; also: nearly all actives have a fitted effect of over 45% in size). An outline of the steps:
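Using 15 concentrations per compound in triplicate, cAMP production was monitored in TSHR-HEK293 cells after 30 min compound incubation at RT; HTRF reagents followed, with fluorescence intensity recorded after 1 h.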
For orientation: qHTS replaces the single test concentration by a dilution series.

Assay [2] in a line: qHTS assay to identify small molecule agonists of the hypoxia (HIF-1) signaling pathway - cell viability counter screen (AID 1224844; calls by dose curve; also: nearly all actives have a fitted effect of over 50% in size). Put shortly:
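Viability counter screen: HRE-bla ME-180 cells plated 5 hrs before compound addition, treated 17 hrs at 37C and 5% CO2, then CellTiter-Glo added after the FRET reporter read; luminescence after 30 min.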

Assay [3] in a line: qHTS assay to identify small molecule agonists of H2AX (AID 1224845; active = well fitted activation curve with a large enough effect in the signal ratio in the repeat runs, not every such curve was filed as active; the % refers to the signal ratio; also: potency is read from the fitted curve at half-maximal effect). Put shortly: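 Wild-type CHO-K1 cells plated overnight, then exposed 3 hr at 37C to compounds at 15 concentrations (0.76% DMSO). Lysed, then HTRF anti-pH2AX(S139)-cryptate/anti-H2AX-d2 detection after 24 hr at room temperature; emissions 665 and 620 nm.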
Assay [4] is described as follows: qHTS assay to identify small molecule agonists of H2AX - cell viability counter screen (AID 1224847; calls by dose curve; also: top concentration of the series differs between compounds; nearly all actives have a fitted effect of over 30% in size). Put shortly:
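Quantitative HTS viability measurement: CHO-K1 wild-type cells in serum (10% FBS) medium, short 3 hr drug exposure at 37C with 0.76% DMSO, CellTiter-Glo luminescent detection.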

Assay [5] can be described thus: qHTS assay to identify small molecule agonists of the estrogen related receptor (ERR) signaling pathway from Tox21 library (AID 1224849; calls by dose curve; also: nearly all actives have a fitted effect of over 15% in size). The settings on record: ERR reporter cell line, ONE-Glo luciferase, 18 h; at 92.4 µM (top of the series) unless noted. Put shortly: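 Quantitative HTS in agonist format: NTP ERR cell line, compounds transferred in DMSO after 6 h plating, 18 h incubation at 37 C, ONE-Glo luminescence endpoint.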

Assay [6] can be described thus: qHTS RealTime-Glo MT Cell Viability Assay in HepG2 cells - 24 hour (AID 1224867). Also: nearly all actives have a fitted effect of over 50% in size. An outline of the steps: (§1)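 qHTS, HepG2, 600 cells/well, RealTime-Glo (NanoLuc + prosubstrate) added with cells; 5 h preincubation; DMSO compound addition; 37 C; luminescence at 0/8/16/24/32/40 h.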
Assay [7] is described as follows: qHTS RealTime-Glo MT Cell Viability Assay in HEK293 cells - 32 hour (AID 1224868). Also: top concentration of the series differs between compounds; nearly all actives have a fitted effect of over 50% in size. Put shortly:
(§2)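 Assay medium contained NanoLuc luciferase plus cell-permeant prosubstrate, added with HEK293 cells at 600 cells/well. After 5 h at 37 C/5% CO2 compounds were added; plates stayed at 37 C for 40 h with serial luminescence reads.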

Assay [8] is described as follows: A CellTox Green Cytotoxicity Assay to monitor cytotoxicity in HEK293 cells - 0 hour (AID 1224869). Also: nearly all actives have a fitted effect of over 50% in size. Put shortly:
(§3)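 Dead-cell fluorescence measured kinetically: asymmetric cyanine dye, HEK293, 600 cells/well, 5 h settle, 23 nL cpd/DMSO, 37 C, reads 0–40 h every 8 h.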

Assay [9] is described as follows: qHTS RealTime-Glo MT Cell Viability Assay in HepG2 cells - 40 hour (AID 1224870). Also: nearly all actives have a fitted effect of over 50% in size. Put shortly: (§4)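 HepG2 cells mixed with RealTime-Glo MT reagents (NanoLuc plus cell-permeant prosubstrate) were seeded at 600 cells/well, incubated 5 h at 37 C/5% CO2, then pinned with compounds in DMSO; nonlytic luminescence tracked viability during 40 h treatment.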
Assay [10] in a line: A CellTox Green Cytotoxicity Assay to monitor cytotoxicity in HEK293 cells - 40 hour (AID 1224871). Also: nearly all actives have a fitted effect of over 45% in size. Put shortly:
as §3

A short description of assay [11]: qHTS RealTime-Glo MT Cell Viability Assay in HEK293 cells - 16 hour (AID 1224872). An outline of the steps:
as §2

Assay [12] can be described thus: qHTS RealTime-Glo MT Cell Viability Assay in HepG2 cells - 8 hour (AID 1224873). Also: nearly all actives have a fitted effect of over 55% in size. Put shortly:
as §4

Assay [13] can be described thus: A CellTox Green Cytotoxicity Assay to monitor cytotoxicity in HEK293 cells - 24 hour (AID 1224875). Also: nearly all actives have a fitted effect of over 45% in size. Put shortly: as §3
The nature of assay [14]: A CellTox Green Cytotoxicity Assay to monitor cytotoxicity in HepG2 cells - 16 hour (AID 1224876). Also: nearly all actives have a fitted effect of over 45% in size. An outline of the steps: (§5)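 First, HepG2 cells (600/well) mixed with reagent were plated; second, after 5 h at 37 C they received compounds via pintool; third, fluorescence was measured at 0 h through 40 h at 8 h intervals.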
Assay [15] is described as follows: qHTS RealTime-Glo MT Cell Viability Assay in HepG2 cells - 32 hour (AID 1224877). Also: nearly all actives have a fitted effect of over 55% in size. Put shortly:
as §1

Assay [16] is described as follows: A CellTox Green Cytotoxicity Assay to monitor cytotoxicity in HepG2 cells - 24 hour (AID 1224878). Also: nearly all actives have a fitted effect of over 45% in size. An outline of the steps:
as §5

Assay [17] in a line: A CellTox Green Cytotoxicity Assay to monitor cytotoxicity in HepG2 cells - 40 hour (AID 1224879). Also: nearly all actives have a fitted effect of over 40% in size. Put shortly:
as §5

Assay [18] in a line: qHTS assay to identify small molecule agonists of the hypoxia (HIF-1) signaling pathway (AID 1224846; active = well fitted activation curve with a large enough effect in the signal ratio in the repeat runs, not every such curve was filed as active; the % refers to the signal ratio). An outline of the steps:
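Agonist mode reporter screen. ME-180 cells stably expressing bla under HRE control received test compounds in DMSO for 17 hrs (37C, 5% CO2), and beta-lactamase activity was then detected with the CCF4-AM FRET substrate.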

Assay [19] in a line: qHTS assay to identify small molecule antagonists of the estrogen related receptor (ERR) signaling pathway from Tox21 library (AID 1224848). Also: nearly all actives have a fitted effect of over 50% in size. Put shortly: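 Tox21 10K compounds in DMSO tested for ERR pathway antagonism in NTP's ERR cell line; 18 h, 37 C exposure; ONE-Glo luminescence.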
A short description of assay [20]: qHTS RealTime-Glo MT Cell Viability Assay in HEK293 cells - 40 hour (AID 1224874). Also: nearly all actives have a fitted effect of over 50% in size. The settings on record: RealTime-Glo luminescence; max response: stronger effect = lower value. An outline of the steps: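 600 HEK293 cells per well, dispensed already mixed with RealTime-Glo MT reagents. Compound dosing came 5 h later. The same wells were read for luminescence at 0, 8, 16, 24, 32 and 40 h of exposure at 37 C.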

A number with no mark means an inactive call. Results filed as inconclusive are left out. Active and inactive are the calls of the source. Unless noted, calls follow the shape of the dose curve; as a rule, active = well fitted curve in the direction sought with a large enough effect in the repeat runs; inconclusive = weak or mixed curves; inactive = no such curve, though single readings can be large; an effect the other way counts as inactive or inconclusive.
% is scaled to controls: 0 for no effect and ±100 for the full control effect.

Thyrotropin receptor (Homo sapiens), sequence (P16473 whole entry, looked up): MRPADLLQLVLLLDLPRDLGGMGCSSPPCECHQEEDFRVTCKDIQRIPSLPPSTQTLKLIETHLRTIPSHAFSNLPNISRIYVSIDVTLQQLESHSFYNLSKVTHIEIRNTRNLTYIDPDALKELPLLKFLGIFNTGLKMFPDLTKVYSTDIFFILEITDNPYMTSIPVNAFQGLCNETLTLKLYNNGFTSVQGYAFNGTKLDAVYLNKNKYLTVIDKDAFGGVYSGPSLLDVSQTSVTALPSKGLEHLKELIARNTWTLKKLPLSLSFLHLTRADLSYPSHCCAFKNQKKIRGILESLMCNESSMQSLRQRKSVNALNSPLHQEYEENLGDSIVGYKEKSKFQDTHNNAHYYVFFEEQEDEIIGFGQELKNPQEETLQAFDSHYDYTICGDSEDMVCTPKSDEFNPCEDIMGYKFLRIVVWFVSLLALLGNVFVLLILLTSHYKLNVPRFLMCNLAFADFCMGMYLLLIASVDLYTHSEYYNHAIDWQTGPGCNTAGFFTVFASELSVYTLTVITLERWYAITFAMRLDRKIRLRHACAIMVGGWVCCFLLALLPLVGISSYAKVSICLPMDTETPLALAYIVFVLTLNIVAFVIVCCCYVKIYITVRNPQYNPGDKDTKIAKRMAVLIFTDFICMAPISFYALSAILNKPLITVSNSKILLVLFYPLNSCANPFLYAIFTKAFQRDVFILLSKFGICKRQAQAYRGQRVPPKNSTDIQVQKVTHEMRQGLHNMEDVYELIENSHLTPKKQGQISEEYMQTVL

Turning to `C[C@]12CCC(=O)C=C1CC[C@@H]1[C@@H]2CC[C@@]2(C)[C@H]1CC[C@]2(O)C(=O)CO`, the Potency result in assay [1], in assay [2], in assay [3], in [4], in assay [6] and in [7] was “inactive” throughout. The Potency result in [8], in [9], in assay [10], in [11], in assay [13] and in assay [14] was “inactive” in each case. Besides, the Potency entry in [15], in [16] and in assay [17] was “inactive” each time. In addition, the activity change, positive = activation in [5] is -16% [at 42.5 µM]. Moreover, the call in assay [12] was inactive.

Turning to `COC(=O)c1ccc(OC)cc1`, the Potency result in assay [1], in [2], in assay [3], in assay [19], in assay [6] and in [7] was “inactive” each time. For the same compound, the Potency entry in assay [8], in assay [9], in assay [10], in [11], in assay [13] and in assay [14] was “inactive” throughout. Also, the Potency entry in [15], in assay [16] and in assay [17] was “inactive” throughout. In addition, the result in assay [18] and in assay [12] was inactive. Further, in assay [5], the activity change, positive = activation is 5.85%. Also, in assay [20], the max response was 0.622%.

Take `COC(=O)N[C@H](C(=O)N[C@@H](Cc1ccccc1)[C@@H](O)CN(Cc1ccc(-c2ccccn2)cc1)NC(=O)[C@@H](NC(=O)OC)C(C)(C)C)C(C)(C)C`: the Potency result in [1], in [2], in assay [4], in assay [6], in assay [7] and in assay [8] was “inactive” throughout. Moreover, the Potency entry in [10], in [11], in assay [13] and in [15] was “inactive” each time. Also, the Potency in assay [3] is 24.7 µM (active). Also, in assay [18], the compound was classed as inactive. For the same compound, the max response in assay [20] was -6.22%.

`O=C1Nc2ccc([N+](=O)[O-])cc2C1=O`: the Potency result in assay [1], in assay [2], in assay [3], in [4], in [6] and in assay [8] was “inactive” throughout. For the same compound, the Potency result in assay [9], in assay [10], in assay [13], in assay [14], in assay [15] and in assay [16] was “inactive” each time. Further, in assay [17], the Potency result is “inactive”. For the same compound, the call in assay [18] and in assay [12] was inactive.

Take `CC(=O)O[C@H]1CC[C@@]2(C)C(=CC[C@@H]3[C@@H]2CC[C@]2(C)C(C(C)=O)=CC[C@@H]32)C1`: the Potency entry in assay [1], in assay [2], in [3], in [6], in assay [8] and in [9] was “inactive” in each case. In addition, the Potency result in assay [10], in assay [11], in assay [13], in [14], in assay [15] and in [16] was “inactive” in each case. For the same compound, the Potency entry in [17] was “inactive”. The compound was classed as inactive in assay [18] and in assay [12]. The max response in assay [20] was -20.5%.

`CCN(CCCc1ccccc1)CCCc1ccccc1`: the Potency result in [1], in assay [2], in assay [3], in [4], in [19] and in [6] was “inactive” throughout. Besides, the Potency result in assay [8], in assay [9], in [10], in [13], in [14] and in assay [15] was “inactive” each time. Further, the Potency result in assay [16] is “inactive”. Further, the activity change, positive = activation in assay [5] was -7.88% [at 42.5 µM].
